PubChem BioAssay (Tox21)
Inconclusive results are not listed. Where a call stands in place of a potency, no number is given. Calls of active or inactive are those of the source. Calls come from the whole dose curve; as a rule, active = well fitted cell-killing curve with a large enough effect in the repeat runs; inconclusive = weak or mixed curves, or effect the other way; inactive = flat fitted curve, though single readings scatter.

Tests used:
[1] = cAMP Responsive Elements (CRE) small molecule antagonists, cell-based qHTS assay: qHTS cell viability counter screen (AID 2060913); note: nearly all actives have a fitted effect of over 40% in size
How it was run: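 Cytotoxicity counter screen multiplexed with the CRE-bla antagonist read: HEK293T cells in DMEM with dialyzed FBS and 25 mM HEPES were treated 3 hrs under 0.25 uM final NKH477, then viability measured by CellTiter-Glo luminescence.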

[2] = cAMP Responsive Elements (CRE) small molecule agonists, cell-based qHTS assay: qHTS cell viability counter screen (AID 2060914);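 note: viability read after 3 h of compound exposure; nearly all actives have a fitted effect of over 50% in size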
How it was run: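 HEK 293T CRE-bla; DMEM + 10% dialyzed FBS, 25 mM HEPES; 18 h pre-incubation; compound 3 h, 37 °C/5% CO2; CellTiter-Glo added after reporter read; luminescence after 30 min RT.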

## C[Si](C)(C)O[Si](C)(C)O[Si](C)(C)C
[1]
  Potency: inactive
[2]
  Potency: inactive

## Brc1ccc(Oc2ccc(Br)cc2)cc1
[1]
  Potency: inactive
[2]
  Potency: inactive

## COCCC(=O)OC
[1]
  Potency: inactive
[2]
  Potency: inactive

## O=C(OC(=O)c1ccccc1)c1ccccc1
[1]
  Potency: inactive
[2]
  Potency: inactive

## COCc1ccc(COC)cc1
[1]
  Potency: inactive
[2]
  Potency: inactive

## CCCCCCCCCCCCSC#N
[1]
  Potency: inactive
[2]
  Potency: inactive

## Oc1ccccc1Cc1ccccc1O
[1]
  Potency: inactive
[2]
  Potency: inactive

## CC(=O)C(C)C
[1]
  Potency: inactive
[2]
  Potency: inactive

## Cc1ccnc(N)c1
[1]
  Potency: inactive
[2]
  Potency: inactive

## CCCCC1(COC(=O)CCC(=O)O)C(=O)N(c2ccccc2)N(c2ccccc2)C1=O
[1]
  Potency: inactive
[2]
  Potency: inactive

## CCN(CC)c1ccc2c(c1)Oc1cc(N(CC)CC)ccc1C21OC(=O)c2ccccc21
[1]
  Potency: inactive
[2]
  Potency: inactive

## CCC(C)OC(=O)c1ccc(O)cc1 (centres undefined)
[1]
  Potency: inactive
[2]
  Potency: inactive
